Only some compounds are listed: those with a hit (about 1.9% of all), similar ones and a draw of the others.
dFosB act-1: activators of delta FosB homodimer, primary screen, biochemical, fluorescence polarization, TAMRA-CDK5 oligo, single point; Protein FosB (Mus musculus), P13346; purified delta FosB; percent of positive-control signal above neutral wells; activation, % at 25 µM; 340,000 compounds, 0.99% hits; AID 493131, 2011;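 active = mean activation above about 17%, with every replicate also reaching it, limit read from the data, passing the limit was not always enough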
14-3-3 Bad inh: inhibitors of 14-3-3 zeta/Bad binding, primary screen, biochemical, TR-FRET, bovine 14-3-3 zeta. 14-3-3 protein zeta/delta (Bos taurus), P63103. TR-FRET 14-3-3zeta/Dy647-pBad peptide displacement, 1 h. inhibition, % at 21.7 µM. 220,000 compounds, 0.71% hits;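 active = inhibition above about 70%, limit read from the data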;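 note: 0% = full 14-3-3 plus peptide FRET controls and 100% = background without 14-3-3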
Target sequence (P63103 whole entry, looked up): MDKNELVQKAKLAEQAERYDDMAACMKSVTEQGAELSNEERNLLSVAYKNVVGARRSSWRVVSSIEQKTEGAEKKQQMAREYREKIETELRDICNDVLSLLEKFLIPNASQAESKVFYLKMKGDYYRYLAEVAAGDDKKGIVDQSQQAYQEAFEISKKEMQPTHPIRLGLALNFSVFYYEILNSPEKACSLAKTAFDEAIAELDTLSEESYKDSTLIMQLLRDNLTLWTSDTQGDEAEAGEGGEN
Efa HMGR inh: inhibitors of E. faecalis class II HMGR, primary screen, biochemical, Enterococcus faecalis | 190,000 compounds, 0.41% hits | inhibition, % at 10 µM | purified E. faecalis HMGR, NADPH absorbance 340 nm kinetic | HMG-CoA reductase (Enterococcus faecalis, mvaE) | AID 1066, 2008;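 active = inhibition above a set limit, the median over all tested compounds plus 3 SD, cut at about 9.5% in these data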;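 note: enzyme runs in reverse so mevalonate oxidation gives rising NADPH absorbance; 0% = complete reaction with DMSO and 100% = background rate lacking mevalonate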
p47phox inh: p47phox/p22phox peptide binding inhibitors, primary screen, biochemical, uHTS, NADPH oxidase regulatory subunit; Neutrophil cytosol factor 1 (Homo sapiens), P14598; fluorescence polarization, 2 h; inhibition, % at 24.7 µM; 220,000 compounds, 0.53% hits; AID 1274, 2008;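 active = inhibition above about 30%, limit read from the data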;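 note: 0% = p47phox with labelled peptide and 100% = labelled peptide alone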
dFosB act-2: activators of mouse delta FosB DNA binding, confirmation, biochemical, fluorescence polarization, TAMRA-CDK5 oligo, cherry-picked samples. shares compounds with dFosB act-1. purified delta FosB; normalised: neutral wells 0, positive control 100. activation, % at 24.9 µM. 2,400 tested, under 10 active;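 active = highest replicate activation at or above 34% and every replicate reaching that threshold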;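 note: higher polarization means more probe DNA bound by delta FosB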
Numbers without * were called inactive; . = no result shown.

SMILES	dFosB act-1	14-3-3 Bad inh	Efa HMGR inh	p47phox inh	dFosB act-2
O=C(CC1C(=O)NCCN1Cc1c(F)cccc1Cl)NCc1ccccc1 (stereo not drawn)	-12	-7	-3	0	.
Cc1nn(CCC(N)=O)c2nc(-c3cccs3)cc(C(F)(F)F)c12	0	-9	2	-7	.
COc1ccc2sc(/C=C/c3ccccc3O)[n+](C)c2c1	65*	4	-3	-234	8
COc1ccc(/C=C2\Sc3ccc(C(=O)N4CCc5ccccc5C4)cc3N(C)C2=O)cc1	.	-10	1	-4	.
COc1cccc(NC(=O)CN(C)C(=O)c2ccc(NC(=O)CC3SC(N4CCCCC4)=NC3=O)cc2)c1 (stereo not drawn)	3	.	.	.	.
C/C(=N\NC(=O)Cc1ccc(Cl)cc1)c1cccnc1	-2	.	.	.	.
O=C(NC(NC(=O)c1c(F)cccc1F)c1ccc([N+](=O)[O-])cc1)c1c(F)cccc1F	24*	.	.	.	5
COc1ccc(OC(=O)NCCc2ccccc2)cc1	-1	-3	.	-13	.
CCC12OC(=N)C(C#N)(C1C)C(C#N)(C#N)C(c1ccccc1)O2 (stereo not drawn)	-3	-1	-2	-9	.
O=C(COC(=O)c1ccc2c(c1)OCO2)Nc1ccccc1	2	-18	-5	-10	.
CCOc1ccc(CCN2C(=S)N([C@@H](Cc3ccc(O)cc3)CN3CCCC3CN3C(=S)NC[C@@H]3Cc3ccc(O)cc3)C[C@@H]2CC(C)C)cc1 (stereo partly drawn)	88*	.	.	.	3
COC(=O)c1ccc(C2C(Oc3ccc(OC)cc3)C(=O)N2CCc2ccc(F)cc2)cc1 (stereo not drawn)	23*	-5	-2	3	-1
CC1(C)CC(=O)C2=C(C1)N(c1ccc(F)cc1)C(=O)CC2c1ccccc1 (stereo not drawn)	-8	-11	1	-6	.
COc1cc(NC(=O)c2ccc(Cl)cc2Cl)ccc1-c1cc2ccccc2oc1=O	24*	13	-1	-9	6
O=C(/C=C/c1ccc(F)cc1)NC(=S)Nc1ccccc1C(=O)NC1CCCCC1	22*	9	5	13	3
O=C(CSc1n[nH]c(-c2ccc(S(=O)(=O)N3CCCCC3)cc2)n1)Nc1nccs1	64*	-4	-5	-13	5
O=C(CCCn1c(=O)[nH]c2ccc(Br)cc2c1=O)NCc1ccc(Cl)cc1	100*	0	-7	-6	0
CCCC(c1nnnn1Cc1ccc(OC)cc1)N1CCN(c2ccccc2OC)CC1 (stereo not drawn)	-18	45	0	-6	.
O=C(NCC(c1ccco1)N1CCCC1)c1ccc(Cl)c(S(=O)(=O)N2CCc3ccccc32)c1 (stereo not drawn)	23*	.	.	.	5
CC(C)CC(NC(=O)c1cccs1)c1nnc(SCc2ccc(Cl)c(Cl)c2)n1C (stereo not drawn)	-6	-2	-5	-6	.
NS(=O)(=O)c1ccc(NC(=O)c2ccc(CSc3ccccc3)o2)cc1	34*	.	.	.	-8
COc1ccccc1CC(=O)Nc1ccc([N+](=O)[O-])cc1O	24*	3	-2	3	-6
COc1ccc(OCc2nnc(SCC(=O)NCC3CCCO3)n2N)cc1 (stereo not drawn)	-1	.	.	.	.
CCN(C(=O)COC(=O)c1ccc2ccccc2c1)c1c(N)n(Cc2ccccc2)c(=O)[nH]c1=O	38*	.	.	.	1
O=C(OCC(=O)N1CCN(C(=O)c2ccco2)CC1)c1cc(-c2ccco2)nc2ccccc12	-36	20	-23	0	.
SMILES	dFosB act-1	14-3-3 Bad inh	Efa HMGR inh	p47phox inh	dFosB act-2
Cc1cc(C)cc(NC(=O)[C@H](NC(=O)[C@@H]2Cc3ccccc3CN2)c2ccccc2)c1	47*	.	.	.	1
CCN(CC)CCN(C(=O)c1ccc2c(c1)CCCC2)c1nc2ccc(OC)cc2s1	23*	.	.	.	1
COc1ccc(-c2[nH]ncc2/C=N/NC(=O)c2ccncc2)c(OC)c1	19*	.	.	.	0
O=C(NNC1=Nc2ccccc2SC1)c1ccc(Cl)cc1	24*	-10	.	-13	-10
Cc1cccc(N2CC(O)(c3cccs3)[N+]3=C2CCCC3)c1 (stereo not drawn)	-3	1	-1	1	.
CCOc1ccc(NC(=O)C(c2ccccn2)N(C(=O)CCl)c2ccc(OCC)cc2)cc1 (stereo not drawn)	2	-9	-7	-3	.
Cc1ccc(C2(C(F)(F)F)NC(=O)N3C(=C2C#N)Nc2ccccc23)cc1 (stereo not drawn)	23*	4	-3	-23	6
O=C(/C=C/c1ccc(Cl)cc1)NC(=S)Nc1ccc(NC(=O)c2ccco2)cc1	85*	25	0	-32	0
